Results filed as inconclusive are left out. Active and inactive are the calls of the source. How the source made its calls: active means hit-call score of the fitted dose curve at least 0.9, where 1 is the maximum; inconclusive means response in the unintended direction; inactive means score below 0.9.
Legend:
[1] = target: Muscarinic acetylcholine receptor M1 (Homo sapiens) (UniProt P11229); assay: NVS_GPCR_hM1: NovaScreen (NVS) G Protein-Coupled Receptor Assay for human Muscarinic, M1 Receptor (AID 2283270)
Summary of the method: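 Cell-free radioligand displacement using membrane protein extracted from CHO cells, read by filter-based scintillation counting 1 h after dosing. Loss of bound signal fitted versus DMSO; primary screen single concentration 25 uM in duplicate, actives followed by concentration series.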

[2] = target: Muscarinic acetylcholine receptor M5 (Homo sapiens) (UniProt P08912); assay: NVS_GPCR_hM5: NovaScreen (NVS) G Protein-Coupled Receptor Assay for human Muscarinic, M5 Receptor (AID 2283275)
Summary of the method: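 Radioligand displacement on CHO-derived membrane preparations, 1 h, filter-based scintillation counting. Single-concentration duplicate screen at 25 uM; hits (e.g. 30% inhibition) retested in singleton concentration-response up to 50 uM. Loss of binding fitted versus DMSO.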

[3] = target: human Neurokinin, NK2 Receptor, TACR2 (gene 6865) (UniProt P21452); assay: NVS_GPCR_hNK2: NovaScreen (NVS) G Protein-Coupled Receptor Assay for human Neurokinin, NK2 Receptor (AID 2283278);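 further: actives reduce bound radioligand signal relative to DMSO baseline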
Summary of the method: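 Radioligand binding on membranes from CHO cells expressing receptor, filter-based scintillation read 4 h after dosing. Initial duplicate screen at 25 uM, actives in concentration series; loss of signal versus DMSO.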

[4] = target: human Opioid Receptor Delta 1 (Opiate D1), OPRD1 (gene 4985) (UniProt P41143); assay: NVS_GPCR_hOpiate_D1: NovaScreen (NVS) G Protein-Coupled Receptor Assay for human Opioid Receptor Delta 1 (Opiate D1) (AID 2283280)
Summary of the method: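 Radioligand displacement on membranes from CHO cells expressing the receptor, read by filter scintillation counting 1 h after dosing. Duplicate single-point screen at 25 uM, then concentration series for actives; loss of signal versus DMSO.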

[5] = target: human Thromboxane A2 Receptor (TXA2), TBXA2R (gene 6915) (UniProt P21731); assay: NVS_GPCR_hTXA2: NovaScreen (NVS) G Protein-Coupled Receptor Assay for human Thromboxane A2 Receptor (TXA2) (AID 2283282);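 further: actives reduce bound radioligand signal relative to DMSO baseline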
Summary of the method: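 Biochem binding, human platelets, cell-free; competitive radioligand displacement; 1 h; filter radiodetection. 25 uM duplicate primary, conc. series secondary; DMSO neg. ctrl.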

[6] = target: mouse Cholecystokinin, CCK1 Receptor (CCKA), Cckar (gene 12425) (UniProt O08786); assay: NVS_GPCR_mCCKAPeripheral: NovaScreen (NVS) G Protein-Coupled Receptor Assay for mouse Cholecystokinin, CCK1 Receptor (CCKA) (AID 2283285)
Summary of the method: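 Radioligand competitive displacement on mouse pancreatic membranes, 2 h incubation; filter-based scintillation counting, loss of signal versus DMSO. Single-concentration screen at 25 uM in duplicate, actives retested in concentration-response up to 50 uM.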

[7] = target: human Vasopressin 1A Receptor (V1A), AVPR1A (gene 552) (UniProt P37288); assay: NVS_GPCR_hV1A: NovaScreen (NVS) G Protein-Coupled Receptor Assay for human Vasopressin 1A Receptor (V1A) (AID 2283284)
Summary of the method: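 Cell-free radioligand displacement on human platelet preparations, 1.5 h incubation, filter-based scintillation counting. Chemicals first tested in duplicate at 25 uM; actives then run in concentration-response up to 50 uM, loss of signal fitted against DMSO.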

[8] = target: rat Adrenergic, Alpha 1, Non-selective Receptor (Adra1), Adra1a (gene 29412) (UniProt P43140); assay: NVS_GPCR_rAdra1_NonSelective: NovaScreen (NVS) G Protein-Coupled Receptor Assay for rat Adrenergic, Alpha 1, Non-selective Receptor (Adra1) (AID 2283289)
Summary of the method: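 Rat forebrain membranes; radioligand displacement read by filter-based scintillation counting 1 h after dosing. Primary screen in duplicate at 25 uM; hits (e.g. ≥30% inhibition) rerun as concentration–response to 50 uM max. Fitted versus DMSO.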

[9] = target: Muscarinic acetylcholine receptor M2 (Homo sapiens) (UniProt P08172); assay: NVS_GPCR_hM2: NovaScreen (NVS) G Protein-Coupled Receptor Assay for human Muscarinic, M2 Receptor (AID 2283273)
Summary of the method: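 Radioligand displacement on human M2 receptor membranes from CHO cells, 1 h incubation, filtration with scintillation counting. Primary screen in duplicate at 25 uM; actives retested in concentration series; loss of signal fitted versus DMSO.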

[10] = target: Muscarinic acetylcholine receptor M3 (Homo sapiens) (UniProt P20309); assay: NVS_GPCR_hM3: NovaScreen (NVS) G Protein-Coupled Receptor Assay for human Muscarinic, M3 Receptor (AID 2283272)
Summary of the method: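 Radioligand displacement binding on human M3 receptor in CHO-derived membranes, 1 h incubation, filter-based scintillation counting. Primary screen in duplicate at 25 uM; actives followed up in concentration series; loss of signal versus DMSO.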

[11] = target: human Muscarinic, M4 Receptor, CHRM4 (gene 1132) (UniProt P08173); assay: NVS_GPCR_hM4: NovaScreen (NVS) G Protein-Coupled Receptor Assay for human Muscarinic, M4 Receptor (AID 2283274)
Summary of the method: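 Cell-free radioligand displacement using CHO-derived human M4 receptor protein, 1 h after dosing; bound radioactivity by filtration and scintillation counting. Primary screen single 25 uM duplicate, actives followed in concentration series.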

[12] = target: human Purinergic Receptor P2Y, P2RY1 (gene 5028) (UniProt P47900); assay: NVS_GPCR_hPY2: NovaScreen (NVS) G Protein-Coupled Receptor Assay for human Purinergic Receptor P2Y (AID 2283281)
Summary of the method: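 Cell-free radioligand binding using U937-derived protein, 1 h after dosing, filter-based scintillation counting. Screened in duplicate at 25 uM; actives rerun as concentration-response up to 50 uM; loss of signal versus DMSO.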

[13] = target: human Neurotensin Receptor (NTS), NTSR1 (gene 4923) (UniProt P30989); assay: NVS_GPCR_hNTS: NovaScreen (NVS) G Protein-Coupled Receptor Assay for human Neurotensin Receptor (NTS) (AID 2283279)
Summary of the method: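 Radioligand displacement on human NTSR1 protein from CHO cells, cell-free, 1 h, filter-based scintillation counting. Primary screen at 25 uM in duplicate; hits rerun in concentration-response up to 50 uM.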

[14] = target: rat Serotonin, 5-Hydroxytryptamine Receptor 1 (5HT1), Non-Selective Binding, Htr1a (gene 24473) (UniProt P19327); assay: NVS_GPCR_r5HT1_NonSelective: NovaScreen (NVS) G Protein-Coupled Receptor Assay for rat Serotonin, 5-Hydroxytryptamine Receptor 1 (5HT1), Non-Selective Binding (AID 2283286)
Summary of the method: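 Rat cortical membranes, radioligand displacement, 1 h incubation, read by filter scintillation. Primary screen in duplicate at 25 uM. Hits (e.g. ≥30% inhibition) went to concentration-response up to 50 uM, fitted as loss of binding versus DMSO.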

[15] = tested on: 5-hydroxytryptamine receptor 2C (pig); assay: NVS_GPCR_p5HT2C: NovaScreen (NVS) G Protein-Coupled Receptor Assay for pig Serotonin, 5-Hydroxytryptamine Receptor 2C (5HT2C) (AID 2283288)
Summary of the method: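 Pig choroid plexus membranes; radioligand competitive binding, filter-based scintillation counting, read 1 h after dosing. Primary screen in duplicate at 25 uM; actives then run as concentration series; loss of signal versus DMSO baseline.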

Sequence of rat Adrenergic, Alpha 1, Non-selective Receptor (Adra1), Adra1a (gene 29412) (P43140 whole entry, looked up): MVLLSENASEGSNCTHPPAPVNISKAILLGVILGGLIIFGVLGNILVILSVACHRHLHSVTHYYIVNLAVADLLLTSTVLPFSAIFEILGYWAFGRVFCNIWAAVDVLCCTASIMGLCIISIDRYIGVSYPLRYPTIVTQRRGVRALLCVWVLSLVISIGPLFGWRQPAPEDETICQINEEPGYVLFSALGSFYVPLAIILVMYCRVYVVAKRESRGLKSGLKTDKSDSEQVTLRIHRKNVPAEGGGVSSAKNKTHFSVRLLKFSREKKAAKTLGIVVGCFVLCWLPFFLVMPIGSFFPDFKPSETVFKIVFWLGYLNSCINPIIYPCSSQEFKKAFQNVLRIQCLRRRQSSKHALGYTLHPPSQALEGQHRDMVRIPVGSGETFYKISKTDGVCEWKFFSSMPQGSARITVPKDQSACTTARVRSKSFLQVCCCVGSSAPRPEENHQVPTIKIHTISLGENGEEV
Sequence of human Muscarinic, M4 Receptor, CHRM4 (gene 1132) (P08173 whole entry, looked up): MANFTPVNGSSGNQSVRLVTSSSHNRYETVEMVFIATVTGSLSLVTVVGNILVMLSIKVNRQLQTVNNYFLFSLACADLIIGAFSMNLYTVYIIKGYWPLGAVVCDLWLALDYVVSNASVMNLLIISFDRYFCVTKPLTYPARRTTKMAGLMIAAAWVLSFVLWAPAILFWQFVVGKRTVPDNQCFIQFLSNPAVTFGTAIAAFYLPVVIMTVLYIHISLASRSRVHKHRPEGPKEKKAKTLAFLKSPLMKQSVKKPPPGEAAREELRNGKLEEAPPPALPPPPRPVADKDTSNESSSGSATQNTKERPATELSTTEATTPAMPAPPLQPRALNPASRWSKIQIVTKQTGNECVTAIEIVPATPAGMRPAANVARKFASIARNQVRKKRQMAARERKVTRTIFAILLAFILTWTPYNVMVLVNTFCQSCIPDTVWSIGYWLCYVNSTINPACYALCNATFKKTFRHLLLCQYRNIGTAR
Sequence of Muscarinic acetylcholine receptor M1 (Homo sapiens) (P11229 whole entry, looked up): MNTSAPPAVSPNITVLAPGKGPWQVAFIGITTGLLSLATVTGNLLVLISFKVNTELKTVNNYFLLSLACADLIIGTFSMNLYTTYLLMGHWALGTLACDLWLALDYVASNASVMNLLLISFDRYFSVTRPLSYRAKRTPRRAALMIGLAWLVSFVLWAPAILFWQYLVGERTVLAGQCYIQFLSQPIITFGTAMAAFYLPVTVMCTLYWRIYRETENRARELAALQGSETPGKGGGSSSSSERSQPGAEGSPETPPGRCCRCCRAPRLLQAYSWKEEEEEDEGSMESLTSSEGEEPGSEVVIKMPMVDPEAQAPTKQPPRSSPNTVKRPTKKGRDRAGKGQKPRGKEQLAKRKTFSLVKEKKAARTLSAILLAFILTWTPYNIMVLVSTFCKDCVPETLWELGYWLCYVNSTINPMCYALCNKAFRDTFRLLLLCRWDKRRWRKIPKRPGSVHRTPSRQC
Sequence of human Neurokinin, NK2 Receptor, TACR2 (gene 6865) (P21452 whole entry, looked up): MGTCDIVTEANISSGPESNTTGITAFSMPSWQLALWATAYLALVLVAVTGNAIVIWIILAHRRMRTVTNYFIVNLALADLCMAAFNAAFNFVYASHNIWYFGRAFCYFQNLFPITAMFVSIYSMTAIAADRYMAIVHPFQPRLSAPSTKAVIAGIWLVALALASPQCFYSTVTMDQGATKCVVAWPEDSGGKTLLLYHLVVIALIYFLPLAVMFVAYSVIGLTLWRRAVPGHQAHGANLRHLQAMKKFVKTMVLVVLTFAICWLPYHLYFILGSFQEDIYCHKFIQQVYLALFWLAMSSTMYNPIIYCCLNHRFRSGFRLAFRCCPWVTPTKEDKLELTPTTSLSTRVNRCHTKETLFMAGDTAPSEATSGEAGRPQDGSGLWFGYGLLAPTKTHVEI
Sequence of Muscarinic acetylcholine receptor M5 (Homo sapiens) (P08912 whole entry, looked up): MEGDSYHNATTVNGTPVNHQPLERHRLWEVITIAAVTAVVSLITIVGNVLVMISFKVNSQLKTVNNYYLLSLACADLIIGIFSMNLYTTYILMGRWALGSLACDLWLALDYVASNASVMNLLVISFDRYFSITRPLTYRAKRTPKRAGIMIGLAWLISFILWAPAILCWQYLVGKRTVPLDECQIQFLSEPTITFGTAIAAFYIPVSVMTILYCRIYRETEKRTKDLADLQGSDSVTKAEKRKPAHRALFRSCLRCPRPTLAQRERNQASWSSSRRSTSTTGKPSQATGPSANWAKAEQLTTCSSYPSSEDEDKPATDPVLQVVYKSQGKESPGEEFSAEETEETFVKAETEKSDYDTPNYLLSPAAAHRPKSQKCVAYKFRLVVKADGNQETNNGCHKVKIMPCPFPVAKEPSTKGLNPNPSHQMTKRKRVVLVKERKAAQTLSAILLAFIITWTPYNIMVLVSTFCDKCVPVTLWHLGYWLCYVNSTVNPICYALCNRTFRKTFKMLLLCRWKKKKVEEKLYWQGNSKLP
Sequence of human Thromboxane A2 Receptor (TXA2), TBXA2R (gene 6915) (P21731 whole entry, looked up): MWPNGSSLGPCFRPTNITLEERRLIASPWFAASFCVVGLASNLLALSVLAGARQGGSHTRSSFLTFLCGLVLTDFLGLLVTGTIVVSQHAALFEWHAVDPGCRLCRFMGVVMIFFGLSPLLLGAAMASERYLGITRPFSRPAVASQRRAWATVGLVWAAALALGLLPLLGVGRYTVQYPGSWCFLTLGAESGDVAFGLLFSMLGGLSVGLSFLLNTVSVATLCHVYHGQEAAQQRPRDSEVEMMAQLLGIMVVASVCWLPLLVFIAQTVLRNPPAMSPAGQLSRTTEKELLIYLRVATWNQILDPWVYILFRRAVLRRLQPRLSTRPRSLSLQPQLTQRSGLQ
Sequence of human Opioid Receptor Delta 1 (Opiate D1), OPRD1 (gene 4985) (P41143 whole entry, looked up): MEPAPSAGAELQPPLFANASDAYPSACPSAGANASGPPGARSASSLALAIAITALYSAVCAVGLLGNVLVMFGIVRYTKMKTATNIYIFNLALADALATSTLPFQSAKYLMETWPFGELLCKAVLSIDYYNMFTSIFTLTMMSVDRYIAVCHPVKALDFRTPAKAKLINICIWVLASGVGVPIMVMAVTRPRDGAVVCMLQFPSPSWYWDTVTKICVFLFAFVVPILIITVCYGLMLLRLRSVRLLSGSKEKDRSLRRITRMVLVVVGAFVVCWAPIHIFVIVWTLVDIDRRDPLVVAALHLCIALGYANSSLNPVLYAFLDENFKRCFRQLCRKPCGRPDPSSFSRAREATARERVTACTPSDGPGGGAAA
Sequence of Muscarinic acetylcholine receptor M3 (Homo sapiens) (P20309 whole entry, looked up): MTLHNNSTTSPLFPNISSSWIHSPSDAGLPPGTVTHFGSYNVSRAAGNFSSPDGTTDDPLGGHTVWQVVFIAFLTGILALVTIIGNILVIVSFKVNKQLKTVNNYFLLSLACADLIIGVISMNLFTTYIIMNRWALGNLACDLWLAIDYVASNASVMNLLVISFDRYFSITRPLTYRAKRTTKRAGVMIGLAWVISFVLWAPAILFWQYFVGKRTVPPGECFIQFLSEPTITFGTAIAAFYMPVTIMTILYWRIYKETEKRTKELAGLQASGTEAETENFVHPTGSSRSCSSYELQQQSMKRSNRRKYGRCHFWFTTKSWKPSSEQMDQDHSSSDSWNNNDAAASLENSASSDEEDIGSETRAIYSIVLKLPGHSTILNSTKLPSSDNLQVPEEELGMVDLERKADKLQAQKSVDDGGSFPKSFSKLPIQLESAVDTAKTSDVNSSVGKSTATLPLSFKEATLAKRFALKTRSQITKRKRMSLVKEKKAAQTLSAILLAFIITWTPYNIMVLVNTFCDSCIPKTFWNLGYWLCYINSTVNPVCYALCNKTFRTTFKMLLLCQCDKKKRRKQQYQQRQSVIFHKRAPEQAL
Sequence of human Purinergic Receptor P2Y, P2RY1 (gene 5028) (P47900 whole entry, looked up): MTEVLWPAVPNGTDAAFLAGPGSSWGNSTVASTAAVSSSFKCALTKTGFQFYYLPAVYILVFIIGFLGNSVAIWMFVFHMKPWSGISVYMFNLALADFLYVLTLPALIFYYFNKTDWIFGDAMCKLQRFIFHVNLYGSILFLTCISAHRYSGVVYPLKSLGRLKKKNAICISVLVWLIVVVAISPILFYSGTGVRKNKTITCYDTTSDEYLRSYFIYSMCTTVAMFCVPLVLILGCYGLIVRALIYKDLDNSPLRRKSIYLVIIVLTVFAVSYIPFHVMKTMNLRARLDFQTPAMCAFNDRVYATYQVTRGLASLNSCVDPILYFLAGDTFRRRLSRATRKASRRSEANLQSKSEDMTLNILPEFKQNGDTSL
Sequence of Muscarinic acetylcholine receptor M2 (Homo sapiens) (P08172 whole entry, looked up): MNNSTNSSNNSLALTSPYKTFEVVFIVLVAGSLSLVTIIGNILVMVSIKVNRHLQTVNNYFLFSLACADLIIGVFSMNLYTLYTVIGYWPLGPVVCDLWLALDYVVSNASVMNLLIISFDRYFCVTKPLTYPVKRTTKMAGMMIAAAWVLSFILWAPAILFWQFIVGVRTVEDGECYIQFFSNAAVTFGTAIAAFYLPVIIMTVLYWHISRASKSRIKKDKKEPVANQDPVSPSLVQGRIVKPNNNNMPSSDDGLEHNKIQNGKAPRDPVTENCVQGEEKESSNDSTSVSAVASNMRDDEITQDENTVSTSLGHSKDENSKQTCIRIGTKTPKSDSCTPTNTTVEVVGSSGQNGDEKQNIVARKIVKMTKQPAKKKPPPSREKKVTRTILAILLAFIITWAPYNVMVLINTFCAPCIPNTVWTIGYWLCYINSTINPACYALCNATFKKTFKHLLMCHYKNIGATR
Sequence of mouse Cholecystokinin, CCK1 Receptor (CCKA), Cckar (gene 12425) (O08786 whole entry, looked up): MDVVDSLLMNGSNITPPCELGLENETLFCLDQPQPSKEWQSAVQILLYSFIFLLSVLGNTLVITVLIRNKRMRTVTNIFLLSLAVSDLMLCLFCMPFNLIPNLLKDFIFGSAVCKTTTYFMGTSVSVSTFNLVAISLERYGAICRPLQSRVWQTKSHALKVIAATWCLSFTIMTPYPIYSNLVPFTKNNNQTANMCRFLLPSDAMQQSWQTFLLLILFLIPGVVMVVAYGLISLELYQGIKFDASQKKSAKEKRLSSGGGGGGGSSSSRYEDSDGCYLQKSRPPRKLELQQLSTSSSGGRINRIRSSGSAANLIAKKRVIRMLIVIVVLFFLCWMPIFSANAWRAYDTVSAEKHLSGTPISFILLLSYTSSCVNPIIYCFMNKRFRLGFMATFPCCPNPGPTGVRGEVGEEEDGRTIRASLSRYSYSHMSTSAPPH

Cc1oc(-c2ccccc2)nc1CCOc1ccc(C[C@H](Nc2ccccc2C(=O)c2ccccc2)C(=O)O)cc1
outcome [1]: inactive
outcome [2]: inactive
outcome [3]: inactive
AC50 [4]: 12.8 µM (active)
AC50 [5]: 3.52 µM (active)

ClC1=C(Cl)C(Cl)(Cl)C(Cl)=C1Cl
outcome [6]: inactive

CCc1nn(C2CCCCC2)c2cc(C3(C#N)CCC(C(=O)O)CC3)ccc12 (stereo not given)
outcome [4]: inactive

N#C[C@@H]1CC(F)(F)CN1C(=O)CNC1CC2CCC(C1)N2c1ncccn1 (stereo not given in full)
outcome [7]: inactive

CCCCCCCCC(=O)O
AC50 [7]: 5.76 µM (active)
outcome [8]: inactive

CCCCCCCCCCCCCC[N+](C)(C)C
AC50 [9]: 1.07 µM (active)
AC50 [3]: 4.81 µM (active)

CCCCCCCC(=O)O
outcome [1]: inactive
outcome [10]: inactive
outcome [9]: inactive
AC50 [11]: 6.66 µM (active)

C#C[C@]1(O)CC[C@H]2[C@@H]3CCC4=CC(=O)CC[C@@H]4[C@H]3CC[C@@]21C
outcome [3]: inactive
outcome [12]: inactive

CCCCCCCCCCCCc1ccccc1S(=O)(=O)O
AC50 [1]: 18.4 µM (active)
AC50 [10]: 41 µM (active)
AC50 [11]: 33.5 µM (active)
AC50 [2]: 17.2 µM (active)
AC50 [3]: 38 µM (active)
AC50 [4]: 7.58 µM (active)
AC50 [12]: 12.3 µM (active)
AC50 [5]: 12.1 µM (active)
AC50 [8]: 38.7 µM (active)

NC(=O)N(O)[C@@H]1C=C[C@H](Oc2cccc(Oc3ccc(F)cc3)c2)C1
outcome [10]: inactive
AC50 [11]: 25 µM (active)
outcome [2]: inactive
outcome [3]: inactive
AC50 [13]: 8.13 µM (active)
outcome [8]: inactive

C=C(C)C(=O)OCCC(F)(F)C(F)(F)C(F)(F)C(F)(F)C(F)(F)C(F)(F)F
outcome [5]: inactive
outcome [14]: inactive

CCCCC(CC)COC(=O)CCCCC(=O)OCc1ccccc1 (stereo not given)
AC50 [5]: 12.7 µM (active)

CN1CCC[C@H]1c1cccnc1
outcome [11]: inactive
outcome [2]: inactive

CC[C@H](C)[C@@H](C(=O)O)n1sc2ccccc2c1=O
outcome [4]: inactive
outcome [5]: inactive

O=C(OCCOCCOC(=O)c1ccccc1)c1ccccc1
outcome [2]: inactive
outcome [3]: inactive

CCCOC(=O)c1ccc(O)cc1
outcome [15]: inactive

O=C(O)Cc1cc(I)c(Oc2cc(I)c(O)c(I)c2)c(I)c1
outcome [6]: inactive
outcome [8]: inactive

Nc1cccc2c(N)cccc12
outcome [3]: inactive
outcome [5]: inactive

CN1CCN(c2ccccc2/C=C2\SCCN(c3ccc(Cl)c(Cl)c3)C2=O)CC1
AC50 [3]: 6.97 µM (active)
AC50 [14]: 0.626 µM (active)
AC50 [15]: 0.748 µM (active)

From PubChem BioAssay (EPA / NIEHS)
